# Measured values as given in PMC7862700, “An all-to-all approach to the identification of sequence-specific readers for epigenetic DNA modifications on cytosine”.
# How the values were obtained:
# Assay in all cases: DAPPL (digital affinity profiling via proximity ligation, sequencing); 10 mM Tris-HCl pH 7.5, 50 mM NaCl, 1 mM DTT, 4% glycerol, room temperature, 30 min; GST-TFs on glutathione beads, 16-mer random dsDNA library, 0.1% formaldehyde crosslink after washing; high values mean tight binding
# [1] = target: T1, FLI1 (Homo sapiens, UniProt Q01543 1-452); conditions: protein: recombinant; tags: N-terminal GST; dsDNA, one strand shown
# T1 sequence: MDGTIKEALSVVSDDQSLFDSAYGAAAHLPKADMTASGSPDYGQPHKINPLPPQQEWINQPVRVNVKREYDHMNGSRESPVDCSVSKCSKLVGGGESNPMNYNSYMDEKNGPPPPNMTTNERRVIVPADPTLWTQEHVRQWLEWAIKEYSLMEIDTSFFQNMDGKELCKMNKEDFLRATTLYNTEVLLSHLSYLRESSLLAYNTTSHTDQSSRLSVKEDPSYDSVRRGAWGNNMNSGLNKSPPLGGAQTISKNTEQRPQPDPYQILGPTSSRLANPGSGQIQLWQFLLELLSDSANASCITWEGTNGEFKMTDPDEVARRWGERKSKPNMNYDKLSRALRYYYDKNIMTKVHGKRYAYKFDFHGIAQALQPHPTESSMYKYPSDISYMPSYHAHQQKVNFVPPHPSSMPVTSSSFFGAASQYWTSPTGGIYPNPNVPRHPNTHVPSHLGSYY
# Summary of the method: (§1)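 The binding signal reported is, for every hexamer, its read frequency for a factor over its read frequency for the tag-only sample. Reads came from pools of yeast-expressed, GST-fused human transcription factors on glutathione beads, barcoded with DNA and mixed with that sample, which were incubated with 200 nmole of a random double-stranded 16-mer DNA library in Tris/NaCl/DTT/glycerol buffer at room temperature for 30 min. After washing, the pools were crosslinked with 0.1% formaldehyde, proximity-ligated with BsaI/T4 ligase for 1 h at 37 °C, PCR-amplified and sequenced on an Illumina NextSeq500.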
# [2] = target: T2, ELK1 (Homo sapiens, UniProt P19419 1-428); conditions: protein: recombinant; tags: N-terminal GST; dsDNA, one strand shown
# T2 sequence: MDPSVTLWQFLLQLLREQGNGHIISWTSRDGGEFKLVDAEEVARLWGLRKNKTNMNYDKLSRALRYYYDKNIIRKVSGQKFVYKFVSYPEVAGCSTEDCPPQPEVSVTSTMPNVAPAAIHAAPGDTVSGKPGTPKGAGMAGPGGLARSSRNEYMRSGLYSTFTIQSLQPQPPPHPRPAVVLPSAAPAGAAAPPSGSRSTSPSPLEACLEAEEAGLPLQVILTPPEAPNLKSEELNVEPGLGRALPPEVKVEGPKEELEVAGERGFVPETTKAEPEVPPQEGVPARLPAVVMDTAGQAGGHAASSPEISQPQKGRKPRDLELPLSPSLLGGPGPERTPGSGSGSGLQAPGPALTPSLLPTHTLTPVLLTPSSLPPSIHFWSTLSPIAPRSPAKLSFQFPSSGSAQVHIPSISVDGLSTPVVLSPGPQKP
# Summary of the method: as §1
# [3] = target: T3, GABPA (Homo sapiens, UniProt Q06546 1-454); conditions: protein: recombinant; tags: N-terminal GST; dsDNA, one strand shown
# T3 sequence: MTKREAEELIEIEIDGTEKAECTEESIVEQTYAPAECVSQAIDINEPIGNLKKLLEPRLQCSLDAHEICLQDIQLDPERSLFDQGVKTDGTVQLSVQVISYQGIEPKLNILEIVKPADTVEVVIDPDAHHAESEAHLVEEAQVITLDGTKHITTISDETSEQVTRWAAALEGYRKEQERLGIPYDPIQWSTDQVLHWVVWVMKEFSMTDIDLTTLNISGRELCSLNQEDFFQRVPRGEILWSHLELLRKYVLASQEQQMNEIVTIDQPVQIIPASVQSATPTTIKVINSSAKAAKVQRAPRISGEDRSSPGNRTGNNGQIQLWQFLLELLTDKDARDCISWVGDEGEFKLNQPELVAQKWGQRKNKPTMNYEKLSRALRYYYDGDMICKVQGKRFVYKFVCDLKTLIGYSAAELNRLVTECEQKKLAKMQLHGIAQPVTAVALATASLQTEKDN
# Summary of the method: as §1
# [4] = target: T4, ERG (Homo sapiens, UniProt P11308 1-479); conditions: protein: recombinant; tags: N-terminal GST; dsDNA, one strand shown
# T4 sequence: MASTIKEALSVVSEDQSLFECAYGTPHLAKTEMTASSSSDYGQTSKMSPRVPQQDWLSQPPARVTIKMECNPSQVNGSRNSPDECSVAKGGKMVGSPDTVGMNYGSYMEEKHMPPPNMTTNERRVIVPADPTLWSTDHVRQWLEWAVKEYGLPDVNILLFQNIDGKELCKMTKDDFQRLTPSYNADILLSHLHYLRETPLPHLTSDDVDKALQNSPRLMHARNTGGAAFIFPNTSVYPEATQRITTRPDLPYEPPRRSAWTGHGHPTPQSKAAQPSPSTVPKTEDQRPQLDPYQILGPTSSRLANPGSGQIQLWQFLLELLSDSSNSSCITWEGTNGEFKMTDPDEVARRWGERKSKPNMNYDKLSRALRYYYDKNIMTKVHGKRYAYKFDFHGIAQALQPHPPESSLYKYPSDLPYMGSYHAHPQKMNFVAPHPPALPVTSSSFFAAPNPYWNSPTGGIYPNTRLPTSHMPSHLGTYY
# Summary of the method: as §1
# [5] = target: ELF1 (Homo sapiens, UniProt P32519 1-619); conditions: protein: recombinant; tags: N-terminal GST; dsDNA, one strand shown
# Summary of the method: as §1
# [6] = target: T5, EHF (Homo sapiens, UniProt Q9NZC4 1-300); conditions: protein: recombinant; tags: N-terminal GST; dsDNA, one strand shown
# T5 sequence: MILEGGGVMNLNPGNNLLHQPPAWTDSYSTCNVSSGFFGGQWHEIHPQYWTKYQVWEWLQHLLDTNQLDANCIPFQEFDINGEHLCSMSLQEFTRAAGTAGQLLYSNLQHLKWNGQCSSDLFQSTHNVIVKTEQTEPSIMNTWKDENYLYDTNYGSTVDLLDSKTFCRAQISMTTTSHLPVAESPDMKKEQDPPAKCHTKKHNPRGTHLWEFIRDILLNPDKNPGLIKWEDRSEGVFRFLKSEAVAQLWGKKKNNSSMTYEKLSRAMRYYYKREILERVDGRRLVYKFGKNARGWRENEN
# Summary of the method: as §1
# [7] = target: SPI1 (Homo sapiens, UniProt P17947 1-270); conditions: protein: recombinant; tags: N-terminal GST; dsDNA, one strand shown
# Summary of the method: as §1
# [8] = target: SPIB (Homo sapiens, UniProt Q01892 1-262); conditions: protein: recombinant; tags: N-terminal GST; dsDNA, one strand shown
# Summary of the method: as §1
# [9] = target: T6, ELK3 (Homo sapiens, UniProt P41970 1-407); conditions: protein: recombinant; tags: N-terminal GST; dsDNA, one strand shown
# T6 sequence: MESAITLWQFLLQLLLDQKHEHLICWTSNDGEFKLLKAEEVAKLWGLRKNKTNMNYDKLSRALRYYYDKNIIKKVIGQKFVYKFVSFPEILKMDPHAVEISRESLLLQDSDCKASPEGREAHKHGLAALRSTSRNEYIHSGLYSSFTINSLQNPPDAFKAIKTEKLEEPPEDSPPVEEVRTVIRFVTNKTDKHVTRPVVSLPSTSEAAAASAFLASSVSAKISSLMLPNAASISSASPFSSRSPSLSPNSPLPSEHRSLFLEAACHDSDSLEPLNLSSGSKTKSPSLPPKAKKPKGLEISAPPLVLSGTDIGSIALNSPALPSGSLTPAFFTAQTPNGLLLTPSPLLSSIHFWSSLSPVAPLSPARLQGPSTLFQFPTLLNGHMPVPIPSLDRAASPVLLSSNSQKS
# Summary of the method: as §1
# [10] = target: T7, FEV (Homo sapiens, UniProt Q99581 1-238); conditions: protein: recombinant; tags: N-terminal GST; dsDNA, one strand shown
# T7 sequence: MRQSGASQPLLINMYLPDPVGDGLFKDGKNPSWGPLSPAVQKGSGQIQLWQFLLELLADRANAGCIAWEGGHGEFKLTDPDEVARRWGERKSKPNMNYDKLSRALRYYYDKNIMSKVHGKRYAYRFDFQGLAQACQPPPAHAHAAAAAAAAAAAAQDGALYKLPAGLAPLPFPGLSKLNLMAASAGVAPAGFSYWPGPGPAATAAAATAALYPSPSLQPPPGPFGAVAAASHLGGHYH
# Summary of the method: as §1
# [11] = target: ETV5 (Homo sapiens, UniProt P41161 1-510); conditions: protein: recombinant; tags: N-terminal GST; dsDNA, one strand shown
# Summary of the method: as §1
# [12] = target: HSF1 (Homo sapiens, UniProt Q00613 1-529); conditions: protein: recombinant; tags: N-terminal GST; chain copies: 3; dsDNA, one strand shown
# Summary of the method: as §1
# [13] = target: T8, SPIC (Homo sapiens, UniProt Q8N5J4 1-248); conditions: protein: recombinant; tags: N-terminal GST; dsDNA, one strand shown
# T8 sequence: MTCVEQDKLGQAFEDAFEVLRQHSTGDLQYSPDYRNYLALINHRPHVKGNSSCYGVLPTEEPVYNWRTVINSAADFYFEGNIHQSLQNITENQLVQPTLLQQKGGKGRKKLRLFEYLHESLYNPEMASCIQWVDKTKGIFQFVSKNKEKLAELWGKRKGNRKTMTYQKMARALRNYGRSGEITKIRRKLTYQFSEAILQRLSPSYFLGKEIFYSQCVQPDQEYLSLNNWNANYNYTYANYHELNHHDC
# Summary of the method: as §1
# [14] = target: ELF4 (Homo sapiens, UniProt Q99607 1-663); conditions: protein: recombinant; tags: N-terminal GST; dsDNA, one strand shown
# Summary of the method: as §1
# [15] = target: T9, ELK4 (Homo sapiens, UniProt P28324-2 1-405); conditions: protein: recombinant; tags: N-terminal GST; dsDNA, one strand shown
# T9 sequence: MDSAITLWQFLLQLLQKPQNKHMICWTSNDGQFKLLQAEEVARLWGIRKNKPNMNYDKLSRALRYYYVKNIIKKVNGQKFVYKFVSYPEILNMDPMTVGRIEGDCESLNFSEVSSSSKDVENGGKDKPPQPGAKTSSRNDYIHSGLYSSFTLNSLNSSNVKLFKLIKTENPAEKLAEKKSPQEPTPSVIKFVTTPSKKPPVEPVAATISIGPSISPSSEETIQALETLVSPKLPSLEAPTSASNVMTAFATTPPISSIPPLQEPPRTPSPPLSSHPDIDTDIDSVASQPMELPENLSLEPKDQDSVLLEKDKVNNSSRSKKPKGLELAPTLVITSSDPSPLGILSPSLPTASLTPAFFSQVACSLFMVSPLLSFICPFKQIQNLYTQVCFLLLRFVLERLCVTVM
# Summary of the method: as §1
# [16] = target: T10, ETV2 (Homo sapiens, UniProt O00321 1-342); conditions: protein: recombinant; tags: N-terminal GST; dsDNA, one strand shown
# T10 sequence: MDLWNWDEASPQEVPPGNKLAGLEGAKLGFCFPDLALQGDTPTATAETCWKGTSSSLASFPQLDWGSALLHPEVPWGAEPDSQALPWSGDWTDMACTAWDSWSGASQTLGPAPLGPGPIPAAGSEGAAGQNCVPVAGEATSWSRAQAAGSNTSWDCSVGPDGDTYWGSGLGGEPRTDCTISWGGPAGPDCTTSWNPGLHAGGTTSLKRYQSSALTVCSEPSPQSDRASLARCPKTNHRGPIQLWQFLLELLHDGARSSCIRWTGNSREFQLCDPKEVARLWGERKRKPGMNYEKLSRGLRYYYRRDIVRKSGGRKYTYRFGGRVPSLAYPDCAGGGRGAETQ
# Summary of the method: as §1
# [17] = target: T11, ELF3 (Homo sapiens, UniProt P78545 1-371); conditions: protein: recombinant; tags: N-terminal GST; dsDNA, one strand shown
# T11 sequence: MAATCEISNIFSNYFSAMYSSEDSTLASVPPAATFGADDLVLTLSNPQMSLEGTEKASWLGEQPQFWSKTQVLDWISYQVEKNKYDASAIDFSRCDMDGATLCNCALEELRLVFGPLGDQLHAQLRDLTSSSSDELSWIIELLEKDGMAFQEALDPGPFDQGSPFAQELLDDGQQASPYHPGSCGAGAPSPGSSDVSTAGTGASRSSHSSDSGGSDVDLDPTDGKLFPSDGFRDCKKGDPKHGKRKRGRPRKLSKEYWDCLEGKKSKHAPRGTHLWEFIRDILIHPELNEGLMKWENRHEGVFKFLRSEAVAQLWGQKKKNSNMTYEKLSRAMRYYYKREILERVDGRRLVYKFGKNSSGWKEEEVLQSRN
# Summary of the method: as §1
# [18] = target: ETV1 (Homo sapiens, UniProt P50549 1-477); conditions: protein: recombinant; tags: N-terminal GST; dsDNA, one strand shown
# Summary of the method: as §1
# ETV5, sequence (P41161 whole entry): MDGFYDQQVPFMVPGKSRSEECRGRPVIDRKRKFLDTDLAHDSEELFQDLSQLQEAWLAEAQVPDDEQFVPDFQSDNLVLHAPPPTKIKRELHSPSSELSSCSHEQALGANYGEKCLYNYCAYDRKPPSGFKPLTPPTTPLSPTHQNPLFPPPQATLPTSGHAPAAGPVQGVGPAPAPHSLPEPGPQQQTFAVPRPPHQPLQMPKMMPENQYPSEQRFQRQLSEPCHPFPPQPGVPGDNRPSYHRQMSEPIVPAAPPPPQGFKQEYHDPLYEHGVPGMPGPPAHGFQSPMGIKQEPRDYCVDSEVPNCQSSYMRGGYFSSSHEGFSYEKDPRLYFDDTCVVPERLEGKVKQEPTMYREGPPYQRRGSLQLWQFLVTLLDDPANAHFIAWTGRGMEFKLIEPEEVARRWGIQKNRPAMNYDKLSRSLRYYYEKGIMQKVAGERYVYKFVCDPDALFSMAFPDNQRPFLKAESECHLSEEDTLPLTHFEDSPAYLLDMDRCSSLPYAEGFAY
# ELF4, sequence (Q99607 whole entry): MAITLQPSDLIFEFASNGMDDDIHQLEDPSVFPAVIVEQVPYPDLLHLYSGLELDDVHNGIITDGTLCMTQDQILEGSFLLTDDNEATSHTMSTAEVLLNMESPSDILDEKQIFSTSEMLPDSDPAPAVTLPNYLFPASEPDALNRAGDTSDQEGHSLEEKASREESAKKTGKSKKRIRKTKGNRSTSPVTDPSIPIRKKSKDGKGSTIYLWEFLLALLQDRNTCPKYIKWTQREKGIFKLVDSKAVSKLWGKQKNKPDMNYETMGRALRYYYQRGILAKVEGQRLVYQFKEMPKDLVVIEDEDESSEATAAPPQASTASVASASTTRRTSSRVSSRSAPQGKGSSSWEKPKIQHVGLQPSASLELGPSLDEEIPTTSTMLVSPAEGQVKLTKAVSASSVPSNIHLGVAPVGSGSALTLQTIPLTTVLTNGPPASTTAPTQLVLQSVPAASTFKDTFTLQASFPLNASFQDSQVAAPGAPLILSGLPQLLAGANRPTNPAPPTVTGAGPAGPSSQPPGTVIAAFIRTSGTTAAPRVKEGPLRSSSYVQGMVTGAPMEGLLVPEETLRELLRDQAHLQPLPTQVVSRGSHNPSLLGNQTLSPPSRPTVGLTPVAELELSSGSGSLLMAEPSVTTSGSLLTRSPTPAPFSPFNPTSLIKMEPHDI
# ETV1, sequence (P50549 whole entry): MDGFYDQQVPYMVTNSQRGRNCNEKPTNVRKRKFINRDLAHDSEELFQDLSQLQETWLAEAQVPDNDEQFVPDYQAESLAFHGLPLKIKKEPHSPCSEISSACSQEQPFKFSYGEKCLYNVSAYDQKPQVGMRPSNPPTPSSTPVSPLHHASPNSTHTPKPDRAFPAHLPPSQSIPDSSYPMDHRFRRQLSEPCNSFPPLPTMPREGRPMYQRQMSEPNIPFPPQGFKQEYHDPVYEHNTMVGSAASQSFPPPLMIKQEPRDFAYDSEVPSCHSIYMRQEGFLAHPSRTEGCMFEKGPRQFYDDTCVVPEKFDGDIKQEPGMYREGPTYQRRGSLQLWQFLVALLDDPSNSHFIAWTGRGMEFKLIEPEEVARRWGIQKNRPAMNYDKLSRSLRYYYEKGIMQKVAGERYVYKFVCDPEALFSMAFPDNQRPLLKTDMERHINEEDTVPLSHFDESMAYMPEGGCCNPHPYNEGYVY
# SPIB, sequence (Q01892 whole entry): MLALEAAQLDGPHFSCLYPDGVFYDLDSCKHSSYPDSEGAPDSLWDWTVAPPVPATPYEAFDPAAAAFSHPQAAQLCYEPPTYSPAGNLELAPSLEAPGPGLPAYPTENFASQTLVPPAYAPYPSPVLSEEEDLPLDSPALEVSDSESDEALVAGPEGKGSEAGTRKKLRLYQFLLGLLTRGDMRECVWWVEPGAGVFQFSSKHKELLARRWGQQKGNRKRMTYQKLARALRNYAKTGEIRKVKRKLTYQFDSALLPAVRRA
# ELF1, sequence (P32519 whole entry): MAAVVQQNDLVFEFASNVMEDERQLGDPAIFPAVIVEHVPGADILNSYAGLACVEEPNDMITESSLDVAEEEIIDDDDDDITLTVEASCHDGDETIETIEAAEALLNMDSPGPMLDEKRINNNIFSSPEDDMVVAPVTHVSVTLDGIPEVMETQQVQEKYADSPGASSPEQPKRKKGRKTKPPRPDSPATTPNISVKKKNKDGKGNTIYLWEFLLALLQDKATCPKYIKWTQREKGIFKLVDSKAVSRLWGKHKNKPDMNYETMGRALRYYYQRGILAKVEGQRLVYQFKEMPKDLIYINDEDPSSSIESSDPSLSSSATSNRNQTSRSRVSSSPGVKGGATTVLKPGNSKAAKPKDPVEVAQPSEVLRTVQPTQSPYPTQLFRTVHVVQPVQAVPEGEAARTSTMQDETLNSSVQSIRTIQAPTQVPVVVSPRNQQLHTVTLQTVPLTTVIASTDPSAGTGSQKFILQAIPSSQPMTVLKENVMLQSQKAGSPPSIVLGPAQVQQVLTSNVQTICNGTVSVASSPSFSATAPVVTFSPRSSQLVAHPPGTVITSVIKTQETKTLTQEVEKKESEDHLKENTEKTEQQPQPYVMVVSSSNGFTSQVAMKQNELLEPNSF
# HSF1, sequence (Q00613 whole entry): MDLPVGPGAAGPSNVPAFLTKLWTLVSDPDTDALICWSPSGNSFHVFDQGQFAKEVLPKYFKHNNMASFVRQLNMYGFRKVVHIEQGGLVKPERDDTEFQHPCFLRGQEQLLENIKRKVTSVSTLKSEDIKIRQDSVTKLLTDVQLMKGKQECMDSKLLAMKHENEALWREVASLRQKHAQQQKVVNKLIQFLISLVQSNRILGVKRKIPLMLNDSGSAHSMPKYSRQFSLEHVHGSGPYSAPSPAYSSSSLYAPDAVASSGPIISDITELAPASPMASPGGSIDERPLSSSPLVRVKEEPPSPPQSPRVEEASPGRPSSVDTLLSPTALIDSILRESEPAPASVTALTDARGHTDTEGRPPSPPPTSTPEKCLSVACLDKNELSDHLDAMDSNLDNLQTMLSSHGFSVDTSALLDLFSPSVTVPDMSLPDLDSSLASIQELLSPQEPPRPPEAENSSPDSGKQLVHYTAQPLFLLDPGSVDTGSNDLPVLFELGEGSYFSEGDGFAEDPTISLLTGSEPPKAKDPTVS
sequence,measurement,setting,value
ACTGGC,binding signal,[1],"1.26 fold enrichment (6-mer frequency, TF over GST control)"
same,binding signal,[2],"1.12 fold enrichment (6-mer frequency, TF over GST control)"
same,binding signal,[3],"1.22 fold enrichment (6-mer frequency, TF over GST control)"
same,binding signal,[4],"1.11 fold enrichment (6-mer frequency, TF over GST control)"
same,binding signal,[5],"1.18 fold enrichment (6-mer frequency, TF over GST control)"
same,binding signal,[6],"1.1 fold enrichment (6-mer frequency, TF over GST control)"
same,binding signal,[7],"1.22 fold enrichment (6-mer frequency, TF over GST control)"
same,binding signal,[8],"1.15 fold enrichment (6-mer frequency, TF over GST control)"
same,binding signal,[9],"1.21 fold enrichment (6-mer frequency, TF over GST control)"
same,binding signal,[10],"1.11 fold enrichment (6-mer frequency, TF over GST control)"
same,binding signal,[11],"1.11 fold enrichment (6-mer frequency, TF over GST control)"
same,binding signal,[12],"1.07 fold enrichment (6-mer frequency, TF over GST control)"
same,binding signal,[13],"1.28 fold enrichment (6-mer frequency, TF over GST control)"
same,binding signal,[14],"1.16 fold enrichment (6-mer frequency, TF over GST control)"
same,binding signal,[15],"1.25 fold enrichment (6-mer frequency, TF over GST control)"
same,binding signal,[16],"1.11 fold enrichment (6-mer frequency, TF over GST control)"
same,binding signal,[17],"1.1 fold enrichment (6-mer frequency, TF over GST control)"
same,binding signal,[18],"1.11 fold enrichment (6-mer frequency, TF over GST control)"
